Activity calls are given as the source filed them.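 The calls were made as follows: active = EC50 at or below 10 µM; inactive = EC50 above 10 µM.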
Experiment: compound autofluorescence in calcium buffer – biochemical, fluorescence, no RTF in test wells, artefact control for cardiac thin filament activator project, dose response (AID 504697);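 also: emission near 535 nm under roughly 485 nm excitation as for IANBD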
Conditions: compound-only fluorescence in RTF assay buffer with Ca2+ (no RTF in test wells), artifact counterscreen

Compound | EC50
CCCNC(=O)Cn1c(=O)/c(=C\c2ccc(-c3ccc([N+](=O)[O-])cc3)o2)s/c1=C\C(=O)C(C)(C)C | 0.335 µM (active)
CCOC(=O)c1sc(-c2ccc(F)cc2)cc1NC(=O)Nc1ccccc1OC | > 71.4 µM (inactive)
O=[n+]1c2c(n([O-])c3ccccc31)CCC2 | > 71.5 µM (inactive)
CC(=O)N1CCc2c(sc(NC(=O)C3CCCN3S(=O)(=O)c3cccs3)c2C(N)=O)C1 (stereo not given) | 42.6 µM (inactive)
C=CCn1c(=O)[nH]c2nc3cc(N=CN(C)C)c(C)cc3nc2c1=O | 4.96 µM (active)
COc1ccc2nc(-c3ccccn3)[nH]c2c1 | > 71.5 µM (inactive)
CCn1cc(C(=O)NCCC(=O)NCCO)c(=O)c2cc3c(cc21)OCO3 | > 71.4 µM (inactive)
O=C(N/N=C/c1sc2ccccc2c1O)c1ccccc1 | 17.9 µM (inactive)
S=c1[nH]nc(-c2ccc(Cl)cc2)n1-c1ccc2c(c1)OCCO2 | > 71.5 µM (inactive)
O=C(NC1CCCCC1)c1cccc2c1C(=O)c1ccc(N3CCCC3)cc1S2(=O)=O | > 23.8 µM (inactive)
O=C(OCCN1C(=O)c2cccc3c(N4CCOCC4)ccc(c23)C1=O)c1ccc(Cl)cc1Cl | 2.52 µM (active)
CN1CCC2(CC1)C1CN(C)CC=C1C(C#N)=C(N)C2(C#N)C#N (stereo not given) | 23.5 µM (inactive)
c1ccc2[nH]c3cc4ncnc4cc3nc2c1 | 17.9 µM (inactive)
CC(/C=N/Nc1ccc2nncn2n1)=C\c1ccccc1 | > 71.5 µM (inactive)
Cc1sc(NC(=O)CSc2nnc(C(C)C)n2C)c(C#N)c1C | > 71.5 µM (inactive)

Source: PubChem BioAssay AID504697 (The Scripps Research Institute Molecular Screening Center, 2011)
